PubChem BioAssay (NCATS)
Records with an inconclusive call do not appear. Entries that show only a call come without a potency. A number with no mark means an inactive call. Active and inactive are the calls of the source. Calls follow the shape of the dose curve; as a rule, active = well fitted inhibition curve with a large enough effect; inconclusive = small, poorly fitted or top-dose-only effect; inactive = flat fitted curve, though single readings scatter. Where a SMILES comes first, the peptide text is derived from it. The star is where a group is joined. AMC = Cc1cc(=O)oc2cc(N*)ccc12; Cbz = O=C(OCc1ccccc1)*

Experiment: Primary qHTS for inhibitors of nuclear receptor binding SET domain protein 2 (NSD2) in an isogenic RCH-ACV NSD2 p.E1099K mutant (9B) (AID 1645876); also: nearly all actives have a fitted effect of over 70% in size
Settings: RCH-ACV (leukaemia line) NSD2 E1099K (9B) viability, CellTiter-Glo, 72 h; series mostly up to 44.9 µM

SMILES | Potency | activity change, negative = viability loss
C=C(CCO[C@@H]1O[C@H](CO)[C@@H](O)[C@H](O)[C@H]1O)C(=O)O | inactive | 
C=C1C2CCC3C(CCC4[C@@]3(C)CCC[C@@]4(C)C(=O)O)(C2)[C@@H]1OC(=O)/C(C)=C\C (some centres undefined) | inactive | 
O=C(/C=C/c1ccc(O)cc1)O[C@@H]1C[C@@](O)(C(=O)O)C[C@@H](O)[C@@H]1O | inactive | 
C=C1CC2C3(C)C=CC(=O)OC(C)(C)C3CC(OC(C)=O)C2(C)C2C(=O)OC(C)C(=O)C12C (centres undefined) | inactive | 
CO[C@@H]1[C@]2(O)C(=O)N3/C=C\C(C)(C)c4[nH]c5ccccc5c4/C=C\3C(=O)N2[C@]23[C@H](CO)C(C)(C)N2c2ccccc2[C@]13O | inactive | 
COc1cc(C)c(C(=O)O[C@@H]2[C@H](O)[C@@H](CO)O[C@H]2n2ccc(=O)[nH]c2=O)c(OC)c1 | inactive | 
CN1CCN(C(=O)c2cc3cc(Cl)ccc3[nH]2)CC1 | inactive | 
C=C1CC23CC(=O)C4C(CO)(CO)CCCC4(C)C2CCC1C3 (centres undefined) | inactive | 
CC(C)=CCc1cc(O[C@@H]2O[C@H](CO[C@@H]3OC[C@](O)(CO)[C@H]3O)[C@@H](O)[C@H](O)[C@H]2O)ccc1O | inactive | 
C/C=C/C1OC2=C(C(=O)OC2(C)O)C(O)C1O (centres undefined) | inactive | 
Cc1cc(=O)oc2cc(NC(=O)[C@H](CCC(=O)O)NC(=O)[C@H](CC(C)C)NC(=O)[C@H](CC(C)C)NC(=O)OCc3ccccc3)ccc12 (Cbz-Leu-Leu-Glu-{AMC}) | inactive | 
O=C(O[C@H]1[C@H](Oc2ccc(O)cc2CO)O[C@H](CO)[C@@H](O)[C@@H]1O)c1ccccc1 | inactive | 
CCC/C=C/C=C/C1CC(O)C(O)C(=O)C1CO (centres undefined) | inactive | 
C=C1CC23CC1CCC2C12OC(=O)C(C)(C(O)C(O)C1O)C2C3C(=O)O (centres undefined) | inactive | 
C=CC(C)(C)C12Nc3c(ccc4c3OC(C)(C)C=C4)C1(O)CC1C(=O)N3CCCC3C(=O)N12 (centres undefined) | inactive | 
COCC1OC(OC(C)(C)C2CCC3(C)C=C(C4CCC5C4(C)CC(O)C4OC(C(C)(C)O)CCC45C)CCC3O2)C(NC(C)=O)C(O)C1O (centres undefined) | inactive | 
CCCCCOC(=O)Nc1nc(=O)n(C2O[C@H](C)[C@@H](O)[C@H]2O)cc1F (some centres undefined) | inactive | 
COc1ccc(C(=O)OC2C3C=COC(OC4OC(CO)C(O)C(O)C4O)C3C3(CO)OC23)cc1OC (centres undefined) | inactive | 
COc1cncc(C#Cc2ccccn2)c1 | inactive | 
COc1cc(C2Oc3c(OC)cc(CCCO)cc3C2CO)ccc1O (centres undefined) | inactive | 

SMILES | Potency | activity change, negative = viability loss
COC(=O)[C@]1(Cc2ccc(O)c(CC=C(C)C)c2)OC(=O)C(O)=C1c1ccc(O)cc1 | inactive | 
COc1cc(/C=C/C(=O)O[C@H]2[C@H](O)[C@@H](CO)O[C@@]2(CO)O[C@H]2O[C@H](CO)[C@@H](O)[C@H](O)[C@H]2O)cc(OC)c1O | inactive | 
CC(C)=CCC/C(C)=C/CO[C@@H]1O[C@H](CO[C@@H]2OC[C@](O)(CO)[C@H]2O)[C@@H](O)[C@H](O)[C@H]1O | inactive | 
CC1=C2C[C@@]3(C)C(CCC[C@@H]3C)C(O)C2(O)OC1=O (some centres undefined) | inactive | 
OC[C@H]1O[C@@H](OC[C@H]2O[C@@H](OCc3ccccc3)[C@H](O)[C@@H](O)[C@@H]2O)[C@H](O)[C@@H](O)[C@@H]1O | inactive | 
Cc1ccc(C)c(S(=O)(=O)n2cnc3ccccc32)c1 | inactive | 
C/C=C(/C)C(=O)OC1C2OC2C2(CO2)C2C3OC(=O)C(C)C3CCC12C (centres undefined) | inactive | 
CC1(C)C=Cc2c(ccc3c2N=C2C(C)(C)[C@@H]4C[C@]56CCCN5C(=O)[C@@]4(C[C@]23O)NC6=O)O1 | inactive | 
C=C(CC/C=C(\C)C(=O)O)C1(O)CC=C(C)CC1 (centres undefined) | inactive | 
CC1(C)CC[C@]2(C(=O)O[C@@H]3O[C@H](CO)[C@@H](O)[C@H](O)[C@H]3O)CC[C@]3(C)C(=CCC4[C@@]5(C)C[C@@H](O)[C@H](O)[C@@](C)(CO)C5[C@H](O)C[C@]43C)C2C1 (some centres undefined) | inactive | 
C=C1C[C@]23C[C@@]1(O)CC[C@H]2[C@@]12C=C[C@H](O)[C@@](C)(C(=O)O1)[C@H]2[C@@H]3C(=O)O | inactive | 
COC(=O)C1=CO[C@@H](O[C@@H]2O[C@H](CO)[C@@H](O)[C@H](O)[C@H]2O)[C@@H]2[C@@H](C)[C@@H](O)C(O)[C@H]12 (some centres undefined) | inactive | 
OC[C@@]1(O)CO[C@@H](OC[C@H]2O[C@@H](OCc3ccccc3)[C@H](O)[C@@H](O)[C@@H]2O)[C@@H]1O | inactive | 
CC(C/C=C/C(C)(C)O)C1CCC(C)(O)C(O)C1 (centres undefined) | inactive | 
C[C@H]1CCN2C[C@]34C[C@@]5(C(=O)Nc6c5ccc5c6OC=CC(C)(C)O5)C(C)(C)C3C[C@]12C(=O)N4C (some centres undefined) | inactive | 
O=C(C1OC1/C=C/c1ccc2c(c1)OCO2)N1CCCCC1 (centres undefined) | inactive | 
OC[C@H]1O[C@@H](OCc2ccccc2)[C@H](O[C@@H]2OC[C@@H](O)[C@H](O)[C@H]2O)[C@@H](O)[C@@H]1O | inactive | 
COc1cc(C)c(C(=O)NC2C(C)OC(OC3CCC(C)C4C3C=C(C)C3/C(C)=C\CC/C(C)=C/C5(C)C=C(C(=O)O)C(C)CC56OC(=O)/C(=C(\O)C34C)C6=O)C(O)C2(C)O)c(O)c1 (centres undefined) |  | 4.33% [at 9.23 µM]
COC(=O)C1=CO[C@@H](O[C@@H]2O[C@H](CO[C@@H]3O[C@H](CO)[C@@H](O)[C@H](O)[C@H]3O)[C@@H](O)[C@H](O)[C@H]2O)[C@@H]2C(CO)=CC[C@H]12 | inactive | 
